Measurements taken from the supplement of paper PMC8975748.
Counter-ions that a name gives are not always drawn.

system: Saccharomyces cerevisiae BY4741 SeMeCo community; test: z-score of subpopulation abundance vs DMSO median, subpopulation auxotrophic for LU; higher = larger share of this subpopulation than in DMSO controls; conditions: 10 µM; 24 h; SM minimal medium; subpopulation (auxotrophy): LU
In short: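 Cells of a Saccharomyces cerevisiae BY4741 community, carrying four plasmids that each restored one auxotrophy and encoded a distinct fluorescent protein, were pre-grown overnight to OD600 1.0 and diluted to 0.3. A 70 µl volume was added to 384-well plates acoustically predosed with library drugs (10 µM final) and grown 24 h in minimal SM medium. After paraformaldehyde fixation, automated confocal microscopy was used, with single-auxotroph fluorescent strains for thresholds and autofluorescence correction. The abundance of each subpopulation was scored as a z-score against the vehicle-well median.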

Row | SMILES | z-score of subpopulation abundance
1 | C[C@]12CCC(=O)C=C1[C@@H]1C[C@@H]1[C@H]1[C@@H]3[C@@H]4C[C@@H]4[C@@]4(CCC(=O)O4)[C@@]3(C)CC[C@@H]12 [Drospirenone] | 0.11
2 | CC[C@H]1OC(=O)[C@H](C)[C@@H](O[C@H]2C[C@@](C)(OC)[C@@H](O)[C@H](C)O2)[C@H](C)[C@@H](O[C@@H]2O[C@H](C)C[C@H](N(C)C)[C@H]2O)[C@](C)(O)C[C@@H](C)/C(=N\OCOCCOC)[C@H](C)[C@@H](O)[C@]1(C)O [Roxithromycin] | -0.28
3 | CCC(C)(C)c1ccc(CC(C)CN2C[C@@H](C)O[C@@H](C)C2)cc1 (stereo partly specified) [Amorolfine HCl] | -0.63
4 | CC(=O)N[C@H]1[C@H]([C@H](O)[C@H](O)CO)OC(C(=O)O)=C[C@@H]1NC(=N)N [Zanamivir] | -0.15
5 | CCOc1cc(N)c([N+](=O)[O-])cc1C(=O)NC1CCN(CC2CC=CCC2)CC1 (stereo unspecified) [Cinitapride Hydrogen Tartrate] | 0.88
6 | CCC(=O)c1c(O)cc(O)cc1O [Flopropione] | -0.57
7 | CCCCCNC(=N)N/N=C/c1c[nH]c2ccc(OC)cc12 [Tegaserod Maleate] | 0.84
8 | CC(C)c1c(C(=O)Nc2ccccc2)c(-c2ccccc2)c(-c2ccc(F)cc2)n1CC[C@@H](O)C[C@@H](O)CC(=O)O [Atorvastatin] | 1.58
9 | COc1ccc(C(C)=O)c(O)c1 [Paeonol] | 0.12
10 | Cc1cc(NS(=O)(=O)c2ccc(N)cc2)no1 [Sulfamethoxazole sodium] | 0.09
11 | NC12CC3CC(CC(C3)C1)C2 [Amantadine] | 0.79
